Screens: PubChem, Center for Chemical Genomics, University of Michigan
Rows were chosen to be rich in hits. Some 0.86% of all compounds tested hit in one or more screens of this group.
CDC25B-CDK2 inh: human CDC25B-CDK2/CyclinA binding inhibition | z-score (concentration not given with the values) | HTRF CDC25B-CDK2/CyclinA binding, anti-His/anti-Flag; stronger effect = higher value | AID 1259370 | 0.72% of 94,000 active; in the data active = z-score above about 3.2
TAR Tat displ: HIV-1 TAR-Tat binding disruption. HIV-1 TAR RNA, Tat peptide displacement FRET; stronger effect = higher value. z-score (no concentration beside the values). 0.6% of 100,000 active; active = z-score of 3 or more in at least 2 runs
Active calls of the source: *; · = not tested or not shown.

SMILES	CDC25B-CDK2 inh	TAR Tat displ
CNC(=O)c1ccc(N2CCSc3ccccc32)s1	·	-0.89
COCCNC(=O)c1cnn2c3c(cnc12)CCCC3	·	-0.01
CCCCn1cc(S(=O)(=O)c2ccccc2)c(=O)c2ccccc21	-2.1	2.4
CCOc1ccc(-c2noc(-c3nnn(-c4ccc(Cl)cc4)c3N)n2)cc1	·	-0.35
Cc1ccc2c(c1)c1c(n2CC(O)CNCc2ccco2)CCCC1 (centres undefined)	0.67	3.2
O=C1Nc2cc(Cl)ccc2SC2CCCCC2O1 (centres undefined)	20*	·
CCSc1nc2c(c(=O)[nH]1)C(c1ccc(O)c(O)c1)CC(=O)N2 (centres undefined)	14*	22*
CC(C)Cn1cc(NC(=O)NCCCN(C)c2ccccc2)c2ccccc2c1=O	19*	-0.7
CCN1CCCC1CNC(=O)C1CCN(S(=O)(=O)c2cn(CC)cn2)CC1 (centres undefined)	·	0.18
Cc1nc2nc(NCc3ccc(F)cc3)[nH]n2c(=O)c1C	-1.6	0.82
CCN1CCN(c2cc(NCCO)c3c4c(onc24)-c2ccccc2C3=O)CC1	1.1	15*
CCN1CCN(C(=O)Cn2cc3c(n2)-c2c(oc(C(=O)N4CCCC4)c2C)CC3)CC1	·	1.4
O=S(=O)(c1ccccc1)N1CCN(Cc2ccc3c(c2)OCO3)CC1	-0.65	1.2
O=C(c1cccc(S(=O)(=O)N2CCCC2)c1)N1CCc2ccccc21	·	2.8
O=c1ccc2cc(O)c(O)cc2o1	·	25*
CC1=NN(c2ccccc2)C(=O)/C1=C1/C(=O)N(c2ccccc2)N=C1C	1.1	·
Cc1cccc(Cl)c1NC(=O)CC#N	-1.8	·
CN1CCc2nc3sc(C(=O)c4ccc(Cl)cc4)c(N)c3cc2C1	19*	-6.5
Cc1nc2ccc(S(=O)(=O)NC(CC(C)C)C(=O)N3CCc4ccccc4C3)cc2s1 (centres undefined)	-0.73	0.74
O=C(O)C1C2CC=CC2c2cc(Br)cc3c2N1CC1CC=CC31 (centres undefined)	4.9*	20*
Cn1c(C(=O)NCc2ccccn2)cc2c(=O)n3ccccc3nc21	-0.05	·
O=c1cc(CSc2nc3ccccc3s2)[nH]c2nc3ccccc3n12	-1.3	0.83
Cc1c(Br)sc(Br)c1-c1ccccc1	-1.1	·
CN(C)C(=O)Nc1ccc2snnc2c1	1.9	-0.37
Cc1ccc2nc3c(cc2c1)CCN3C(=O)c1ccccc1C	-2.1	0.43
SMILES	CDC25B-CDK2 inh	TAR Tat displ
CCN(CC)CCNC(=O)c1c(O)c2cccc3c2n(c1=O)CC3	·	0.67
Cc1nn(-c2ccccc2)c(OC(=O)CC(C)C)c1S(=O)(=O)c1ccccc1	-3.4	·
CCOC(=O)c1ccc2c(c1)[C@@H]1C=CC[C@@H]1[C@H](c1ccc(C(=O)OC)cc1)N2	0.35	0.76
CC1(C)CC(=O)C2=C(C1)Nc1ccccc1NC2c1cccc2ccccc12 (centres undefined)	13*	·
Cn1c(C(=O)Nc2ccc(S(N)(=O)=O)cc2)cc2c(=O)n3ccccc3nc21	·	27*
Cc1cc(NC(=O)N2CC(C)Sc3ccccc32)ccc1Br (centres undefined)	·	1.3
CCOC(=O)C1CCCN(c2cc(NCCCC(=O)O)c3c4c(onc24)-c2ccccc2C3=O)C1 (centres undefined)	11*	21*
Cc1ccc(-n2c(C)c3c(C)nn4cc(C)cc4c3c2C)cc1	0.82	·
CSc1ccc(C2C(C#N)=C(N)Oc3c2ccc2ccccc32)cc1 (centres undefined)	-0.13	-0.49
CC(C)COc1ccc2c(c1)c1c3n2CCNC3CCC1 (centres undefined)	-3.1	·
CCSc1ncc2c(=O)n(CC(=O)N3CCc4ccccc43)cnc2n1	·	9.7*
Cc1ccc(C)c(NC(=O)N2CCCC2c2cccs2)c1 (centres undefined)	-2.5	1.5
O=C(Nc1ccc(-n2nncc2-c2ccco2)cc1)c1cnc2n(c1=O)CCS2	·	7.3*
O=C(CN1C(=O)c2ccccc2S1(=O)=O)Nc1ccc(N2CCCC2)cc1	11*	15*
O=S(=O)(c1ccc(-c2cc(C(F)(F)F)on2)s1)N1CCOCC1	·	0.77
COC(=O)c1sc2ccccc2c1Cl	1.3	1.9
O=C1/C(=C\c2ccc(O)c(O)c2)Oc2c1ccc(O[C@@H]1O[C@H](CO)[C@@H](O)[C@H](O)[C@H]1O)c2O	·	16*
COc1ccc(Nc2ncnc3sc(C(=O)O)c(C)c23)c(OC)c1	·	2.3
CC(=O)NC1=NN(C(C)=O)C(c2ccc(Sc3ccc(C)cc3)o2)S1 (centres undefined)	-0.44	2
Cc1c(Cl)cccc1Nc1ccccc1C(=O)O	·	1.1
CC1(C)CC[C@]2(C(=O)O)CC[C@]3(C)C(=CC[C@@H]4[C@@]5(C)CC[C@H](O)C(C)(C)[C@@H]5CC[C@]43C)[C@@H]2C1	·	3.4
CC1=NN(c2nc(-c3ccc(Cl)cc3)cs2)C(=O)/C1=C\c1ccc2c(c1)OCO2	6.9*	·
CCCN(CCC)C(=O)Nc1cn(CC(C)C)c(=O)c2ccccc12	·	1.9
O=C(NCc1ccc2c(c1)OCO2)c1cc(-c2ccccc2)nc2ccccc12	-1.8	·
Clc1ccc(-c2nnc(-c3ccccc3)o2)cc1	-2.7	-1.1
